Bioassay records (PubChem)
A549 viability – Nrf2 qHTS screen for inhibitors: counterscreen for cytotoxicity; 390,000 tested, 0.16% active; Potency, µM (series often up to 46 µM), usual class: inhibitors; A549 ARE-Fluc cells, CellTiter-Fluor viability, 18-24 h; AID 504648, 2011
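A549 ARE_Fluc cells in 5% FBS OPTI-MEM were exposed to compounds in concentration-response for 18-24 h at 37 deg C. Viability was read by CellTiter-Fluor fluorescence (Ex 405/Em 525) after 30 min, before the luciferase read.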
ClpP mod – qHTS Assay for Activators of ClpP | purified B. subtilis ClpP, FRET peptide cleavage, 20 min | Potency, µM (highest dose often 57.5 µM) | 340,000 tested, 1.9% active | AID 651965, 2013; active = well fitted falling curve with a large enough effect; inconclusive = small, poorly fitted or top-dose-only effect; inactive = no such curve, though single readings can be large or run the other way; note: the source files actives as falling curves though it sought activators and does not explain the sign; nearly all actives have a fitted effect of over 65% in size
Target sequence (P80244 whole entry, looked up): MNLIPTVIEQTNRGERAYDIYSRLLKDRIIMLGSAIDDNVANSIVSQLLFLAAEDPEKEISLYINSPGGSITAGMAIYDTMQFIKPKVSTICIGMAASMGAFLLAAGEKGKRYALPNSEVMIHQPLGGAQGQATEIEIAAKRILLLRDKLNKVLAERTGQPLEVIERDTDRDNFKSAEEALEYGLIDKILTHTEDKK
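Purified B. subtilis ClpP, 10 microg/mL final in Tris/HCl pH8 with KCl, BSA, glycerol and Tween-20, cleaved an Abz/nitrotyrosine-quenched decapeptide. Fluorescence (ex 320, em 430) was read at 0 and 20 min at room temperature. Delta was normalized to 5.8 microM ADEP and DMSO/no-enzyme controls.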
miR-21 act – qHTS Assay for Modulators of miRNAs and/orActivators of miR-21; HeLa miR-21 FLuc reporter, luciferase, 48 h; 340,000 tested, under 10 active; Potency, µM (doses to about 38.3 µM), actives largely listed as activators;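 note: miR-21 action dims this reporter so a rising signal means less miR-21 action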
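HeLa miR-21-FLuc reporter line, endogenous miR-21; 2000 cells/well in DMEM/10% FBS; compound titration up to ~40uM final, 48 h, 37 degree Celsius; luciferase detection reagent, 15 min lysis, CCD luminescence.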
Nrf2 inh – Nrf2 qHTS screen for inhibitors | A549 ARE-Fluc reporter, luciferase luminescence, 18-24 h | Potency, µM (titrated, usually from 46 µM), most hits filed as inhibitors | 360,000 tested, 2.1% active; note: nearly all actives have a fitted effect of over 60% in size
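Quantitative HTS in A549 cells stably bearing an antioxidant response element-firefly luciferase construct. Inhibition of Nrf2-driven transcription was scored by luminescence after 18-24 h of compound exposure at 37 °C.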
IL2 activator – qHTS of IL-2 Activators. 360,000 tested, 0.065% active. activation, % (series mostly up to about 46 µM). AID 652025, 2013. IL-2 activation reporter assay, cell-based qHTS; stimulated with anti-CD3/CD4/CD28 beads; in transgenic mouse T cells; in the data active = activation above about 50%; inconclusive = mostly about 30% to 49%
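Unstimulated transgenic mouse T cells, 750 per well, received compound and, after 60 minutes, anti-CD3/anti-CD4 bead plus anti-CD28 stimulation. EGFP and DsRed were quantified after 18 hours.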
Nrf2 ARE act – qHTS of Nrf2 Activators | 410,000 tested, 0.31% active | Potency, µM (series often up to 46.1 µM), most hits filed as activators | AREc32 ARE-luciferase reporter (MCF7-derived line), luminescence, 24 h; note: nearly all actives have a fitted effect of over 65% in size
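Each well held 1000 AREc32 cells, which were incubated with compound for 24 hr at 37 deg C after overnight attachment, and ARE reporter activity was quantified by firefly luciferase luminescence.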
A number is an active result; ! = not active in a repeat; [ ] = another dose, or the depositor's remark. The list is not random: actives were taken first. Their share in the collection is about 3.7%. Unless noted, calls come from the whole dose curve; as a rule, active = well fitted curve in the direction sought with a large enough effect; inconclusive = small, poorly fitted or top-dose-only effect, or another doubt; inactive = no such curve, though single readings can be large; an effect the other way counts as inactive or inconclusive.

`COc1ccc(S(=O)(=O)c2c(Nc3c(C)cccc3C)sc(C(=O)c3ccc4c(c3)OCO4)c2N)cc1` gave A549 viability inactive, ClpP mod inactive, miR-21 act inactive and Nrf2 ARE act inactive.
For COc1cc(/C=C/C(=O)c2ccc(NS(=O)(=O)c3ccc(C)cc3)cc2)ccc1OC(F)F the results were A549 viability inactive, ClpP mod inactive, miR-21 act inconclusive, Nrf2 inh inactive, IL2 activator inactive and Nrf2 ARE act inconclusive.
Screening COC(=O)c1scc(-c2ccc(C)cc2)c1S(=O)(=O)N1CCN(c2ccccc2)CC1 returned A549 viability inactive, ClpP mod inactive, miR-21 act inactive, Nrf2 inh inconclusive and Nrf2 ARE act inactive.
COc1ccc2oc(C(=O)OCC(=O)Nc3ccccc3OC)c(C)c2c1 was read as A549 viability inactive, ClpP mod inactive, Nrf2 inh inactive, IL2 activator inactive and Nrf2 ARE act inactive.
`CCCNC(=O)Cc1c(C)n(C(=O)c2ccc(Cl)cc2)c2ccc(OC)cc12` gave A549 viability inactive, ClpP mod inactive, miR-21 act inactive, Nrf2 inh 18µM, IL2 activator inactive and Nrf2 ARE act inactive.
CCC(C)(C)c1ccc(Oc2ccc(N)cc2)cc1 was read as A549 viability inactive, miR-21 act inconclusive, Nrf2 inh 5.8µM, IL2 activator inactive and Nrf2 ARE act inactive.
Screening CCN(CC)S(=O)(=O)c1cccc(S(=O)(=O)c2cccc(S(=O)(=O)N(CC)CC)c2)c1 returned A549 viability inactive, ClpP mod inactive, miR-21 act inactive, Nrf2 inh 9.2µM, IL2 activator inactive and Nrf2 ARE act inactive.
`Cn1c(/C(C#N)=C/c2ccccc2Br)nc2ccccc21` gave A549 viability inconclusive, ClpP mod inactive, miR-21 act inactive, Nrf2 inh inconclusive and Nrf2 ARE act 8.9µM.
COc1cc(C(=O)Nc2ccc3oc(-c4cccnc4)nc3c2)cc(OC)c1OC was read as A549 viability inactive, ClpP mod inactive, miR-21 act inactive, Nrf2 inh inconclusive, IL2 activator inactive and Nrf2 ARE act inactive.
For O=C(c1ccco1)n1nc(-c2ccccc2)nc1NCc1ccccc1Cl the results were A549 viability inactive, ClpP mod inactive, miR-21 act inactive, Nrf2 inh inactive and Nrf2 ARE act inactive.
Screening COc1ccc(CN2CC(=O)N(c3ccc(C)cc3C)C2=S)cc1OC returned A549 viability inactive, miR-21 act inactive, Nrf2 inh 13µM, IL2 activator inactive and Nrf2 ARE act inactive.
CCc1ccc(NC(=O)N2CCN(Cc3nc4ccc(C)cc4o3)CC2)cc1 was read as A549 viability inactive, ClpP mod inactive, miR-21 act inactive and Nrf2 ARE act inactive.
`Cc1cccc(S(=O)(=O)Nc2cccc3c2C(=O)c2ccccc2-3)c1` gave A549 viability inactive, ClpP mod inactive, miR-21 act inactive, Nrf2 inh 18µM, IL2 activator inactive and Nrf2 ARE act inactive.
Screening CN1CCC(=NNC(=O)C(=O)NC2CCCC2)CC1 returned A549 viability inactive, ClpP mod 31.6µM, miR-21 act inactive, Nrf2 inh inactive, IL2 activator inactive and Nrf2 ARE act inactive.
Cc1ccc(NS(=O)(=O)c2ccc3c(c2)C(=O)c2ccccc2C3=O)c(C)c1 was read as A549 viability inactive, ClpP mod inactive, miR-21 act inactive, Nrf2 inh inactive, IL2 activator inactive and Nrf2 ARE act inactive.
`CCOC(=O)c1cc2c(=O)n3ccccc3nc2n(CCCOC)c1=NC(=O)C(C)(C)C` gave A549 viability inactive, ClpP mod 28.2µM, miR-21 act inactive, Nrf2 inh inactive, IL2 activator inactive and Nrf2 ARE act inactive.
`O=C(NCc1ccccc1)c1ccc(-c2ccc(F)cc2)o1` gave A549 viability inactive, ClpP mod 28µM, miR-21 act inactive, Nrf2 inh inactive, IL2 activator inactive and Nrf2 ARE act inactive.
Screening COc1cccc(NC(=O)CN(C)C(=O)C(Sc2ccccc2)c2ccccc2)c1 (stereo unspecified) returned A549 viability inconclusive, ClpP mod 28µM, Nrf2 inh inconclusive, IL2 activator inactive and Nrf2 ARE act inactive.
For COc1cc2c(cc1OC)/C(=C/C(=O)c1ccc(OC)c([N+](=O)[O-])c1)NCC2 the results were A549 viability inactive, miR-21 act inactive, Nrf2 inh inconclusive, IL2 activator inactive and Nrf2 ARE act inactive.
Screening Cc1cccc(CN2CCN(C(=O)c3cccc4ccccc34)CC2)c1 returned A549 viability inactive, ClpP mod 32µM, miR-21 act inactive, Nrf2 inh inactive, IL2 activator inactive and Nrf2 ARE act inactive.
O=C(c1ccc([N+](=O)[O-])cc1)N1CCN(Cc2ccccc2)CC1 was read as A549 viability inactive, ClpP mod inactive, miR-21 act inactive, Nrf2 inh inactive, IL2 activator inactive and Nrf2 ARE act inactive.
Screening C=CCOC(=O)C(C#N)c1nc2ccccc2nc1N1CCN(Cc2ccccc2)CC1 (stereo unspecified) returned A549 viability inactive, ClpP mod inactive, miR-21 act inactive, IL2 activator inactive and Nrf2 ARE act inactive.
`COc1cc(/C=C/C(=O)c2c(O)ccc3c(C)cc(=O)oc23)ccc1O` gave A549 viability inactive, ClpP mod 28µM!, miR-21 act inactive, Nrf2 inh inactive, IL2 activator inactive and Nrf2 ARE act inactive.
`O=C(CSc1nnc(-c2ccncc2)n1Cc1ccco1)Nc1nc(-c2ccccc2)cs1` gave A549 viability inconclusive, ClpP mod inactive, miR-21 act inactive, Nrf2 inh 13µM, IL2 activator inactive and Nrf2 ARE act inactive.
c1ccc(CC2CCN(c3nc4ccccc4n4nnnc34)CC2)cc1 was read as A549 viability inactive, ClpP mod 16µM, miR-21 act inactive, Nrf2 inh inactive, IL2 activator inactive and Nrf2 ARE act inactive.
For O=c1[nH]nc(CNc2cccc(C(F)(F)F)c2)c2ccccc12 the results were A549 viability inactive, ClpP mod inactive, miR-21 act inactive, Nrf2 inh 13µM, IL2 activator inactive and Nrf2 ARE act inactive.
O=C(NC(Nc1nc2ccc([N+](=O)[O-])cc2s1)(C(F)(F)F)C(F)(F)F)c1cccnc1 was read as A549 viability 7.3µM, ClpP mod inactive, miR-21 act inactive, Nrf2 inh 5.8µM, IL2 activator inactive and Nrf2 ARE act inactive.
`CC(C)(C)c1cc(C(=O)NN)n(Cc2ccc(F)cc2)n1` gave A549 viability inactive, ClpP mod inactive, miR-21 act inactive, Nrf2 inh inactive, IL2 activator inactive and Nrf2 ARE act inactive.
Screening COc1ccc(NC(=O)C(C)Sc2cc(-c3ccccc3)nc(C)n2)cc1Cl (stereo unspecified) returned A549 viability inconclusive, ClpP mod inactive, miR-21 act inactive, Nrf2 inh 21µM and Nrf2 ARE act inactive.
